The values that follow come from PubChem BioAssay (NCI).

“And” between values parts separate entries of the source, which are not always exact repeats. Identical values can stand only once. About 83,000 compounds went through this panel and 20% of them were active in at least one assay; those are over-represented in the sample as a whole.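 Single-concentration screen, 48 h exposure, 96-well plates. Endpoint: percent growth. Below 10 = active.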 The source made the active and inactive calls.

One test concerns SK-OV-3 ovarian. The test can be described thus: NCI-60 one-dose screen, 48 h (100 = growth as untreated, 0 = no growth, -100 = all killed). To be noted: 0.25 µM. How it is done: Growth inhibition of the SK-OV-3 human tumor cell line is measured as a screen for anti-cancer activity. Cells are grown in 96 well plates and exposed to the test compound for 48 hours. Compounds are tested at a single concentration, which is 10^-5 M for most compounds. The reported endpoint is percent growth (GI% or GIPRCNT), where numbers from 0 - 100% represent growth inhibition, and numbers from -100% - 0 represent cell death. For example, a value of 40 represents 60% growth inhibition. A value of 0 means no net growth occurred over the course of the experiment. A value of -40 indicates 40% of cells at the beginning of the experiment died by the end of the experiment. A value of -100 means all cells are dead at the end of the experiment.
NCI-60 Human Tumor Cell Lines Screen was performed using the standard one-dose NCI protocol, which is described in more detail at https://dtp.cancer.gov/discovery_development/nci-60/default.htm.
Compounds with GIPRCNT values below 10 were considered active. Activity score was based on GIPRCNT using the following formula: […]
Score is 0 for GIPRCNT values of 100 or above, 50 for GIPRCNT values of 0, and 100 for GIPRCNT values of -100.
On to `CCCCCCCCCCCCCCCc1ccc(Cl)c(O)c1Cl` (tested in a mixture with another compound), for which the growth is 53.5% (inactive).

The test is the same for the next values; noted with them: 10 µM.
On to `CC1(C)OB(c2ccc(Cn3cc(F)c(=O)[nH]c3=O)cc2)OC1(C)C`, for which the growth was 114% (inactive).

As to `CCCCCCCCCCCCCCCc1ccc(Cl)c(O)c1Cl` (tested in a mixture with another compound), the growth is 111% (inactive).

Still in this test, the particulars now being: 10 µM unless noted.
Take `COc1cc(NS(C)(=O)=O)ccc1Nc1c2ccccc2nc2c(C)cccc12`: the growth was 5.9% (active) and 11.9% (inactive).

Take `Cc1cc(=O)[nH]c(O)c1C#N`: the growth was 105% (inactive) and 96.2% (inactive).

For `CC(C)CNC(=O)c1ccccc1C(=O)NC1(C(=O)NCC(C)C)CCCC1`, the growth was 107% (inactive) and 99.5% (inactive).

On to `CCOC(=O)C(CNc1ccccc1)C(=O)OCC`, for which the growth was 98.9% (inactive).

As to `COc1cc(Nc2nc3ccccc3nc2NS(=O)(=O)c2ccc(NC(=O)c3ccc(C)c(OC)c3)cc2)cc(OC)c1`, the growth is 49% (inactive) and -44% (active).

As to `c1ccc(NCc2ccc3c(c2)OCO3)cc1`, the growth was 92.4% (inactive) and 99.3% (inactive).

As to `Cc1ccc(-c2noc(CC(=O)c3ccc([N+](=O)[O-])cc3)n2)cc1`, the growth was 97.6% (inactive).

Consider `COc1ccc2ccccc2c1/C=N/N1CCCCC1`, for which the growth was 111% (inactive).

Regarding `CCOc1ccc2c(S(=O)(=O)O)cccc2c1[N+](=O)[O-]`, the growth is 102% (inactive) and 106% (inactive).

Regarding `NC(=S)NS(=O)(=O)c1ccc(N)cc1`, the growth is 108% (inactive).

On to `Nc1ccc(N=Nc2ccc(S(=O)(=O)O)cc2)cc1S(=O)(=O)O`, for which the growth was 105% (inactive) and 106% (inactive).

For the compound `COc1cc(C(=O)c2ccc3c(c2)OCO3)cc(OC)c1OC`, the growth was 24.2% (inactive) and 27.7% (inactive).

Regarding `O=C(Nc1ccc([N+](=O)[O-])cc1Cl)c1cc(Cl)ccc1O`, the growth was 4.16% (active) and 12.8% (inactive).

For the compound `CC(=O)Nc1ccc2cc3ccc(NC(C)=O)cc3nc2c1`, the growth is -13.4% (active) and 67.8% (inactive).

Regarding `CC1CCCc2sc3nc(NNC(=O)c4cnccn4)n(-c4ccccc4)c(=O)c3c21` (stereo not given), the growth was 17% (inactive) and -9.04% (active).

In the case of `Cc1[nH]c(-c2nc3ccccc3[nH]2)c(C)c1C(=O)NC(C)C1CCCCC1` (stereo not given), the growth is -77.6% [100 µM] (active).

Consider `CCOC(=O)Nc1nc2ccccc2[nH]1`, for which the growth was 103% (inactive) and 31.1% (inactive).

With `CC(O)Cn1cnc2c1c(=O)n(C)c(=O)n2C` (stereo not given), the growth is 103% (inactive).

For the compound `CCOC(=O)c1sc(N)nc1-c1ccccc1`, the growth is 93.7% (inactive).

As to `Fc1ccccc1Nc1n[nH]c(=S)s1`, the growth is 110% (inactive).

As to `CCN(CC)CCOc1ccc(/C=N/Nc2nc3c([nH]2)c(=O)n(C)c(=O)n3C)cc1`, the growth is 106% (inactive) and 107% (inactive).

In the case of `CC(=O)Nc1cc(S(=O)(=O)O)cc2cc(S(=O)(=O)O)c(N=Nc3ccccc3)c(O)c12`, the growth is 128% (inactive) and 104% (inactive).

For `O=C(O)C1C2C=CC(C2)C1C(=O)O` (stereo not given), the growth is 113% (inactive) and 65.1% (inactive) and 106% (inactive).

Turning to `Nc1ccccc1SC1CC(=O)N(c2cccc3ccccc23)C1=O` (stereo not given), the growth is 88.6% (inactive).

Take `Cn1cc(-c2cc3c(Nc4ccc(CC(=O)Nc5cc(C(C)(C)C)on5)cc4)ncnc3[nH]2)cn1`: the growth was -5.62% (active) and -14.8% (active).

As to `Nc1cc(-c2cccc(OC(F)(F)F)c2)nc2ccc(N3CCCC3)cc12`, the growth was 36% (inactive) and 5.93% (active).

Take `O=[N+]([O-])c1ccc2nc3c4ccccc4c4ccccc4c3nc2c1`: the growth is 100% (inactive).

On to `Nc1cc2c(cc1N)-c1ccccc1C2`, for which the growth is 96.9% (inactive) and 95.1% (inactive).

With `CNC(=O)c1cccc(-c2ccc3c(N4CCOC[C@@H]4C)nc(N4CCOC[C@@H]4C)nc3n2)c1`, the growth was -23% (active) and -36.9% (active).

With `CCOC(=O)C(C(=O)OCC)C(c1ccccc1)N1CCN(c2ccccc2)CC1` (stereo not given), the growth is 115% (inactive) and 108% (inactive).

As for `Cc1c(Cl)cccc1NCN1C(=O)c2ccccc2C1=O`, the growth is 106% (inactive).

For the compound `CC(C)N=c1cc2n(-c3ccc(Cl)cc3)c3ccccc3nc-2cc1Nc1ccc(Cl)cc1`, the growth was 37.6% (inactive) and 52.9% (inactive) and 42.6% (inactive).

Regarding `CCN(CC)CCCC(C)N(Cc1ccccc1)CC(O)c1ccc(Cl)cc1` (stereo not given), the growth is 94.4% (inactive) and 102% (inactive).

Turning to `N/C(=N\N=C\c1ccc2c(c1)OCO2)N/N=C\c1ccc2c(c1)OCO2`, the growth is 118% (inactive) and 111% (inactive).

With `Cc1nn(-c2ccccc2)nc1C(=O)Nc1ccccc1C(=O)NCC1CC1`, the growth was 99% (inactive) and 91% (inactive).

`Cc1nn(-c2ccc(Cl)cc2)c2ncnc(N/N=C/c3ccccc3O)c12`: the growth is 4.44% (active) and 10.8% (inactive).

Still in this test, the particulars now being: 50 µM.
Turning to `CC1(C)OB(c2ccc(Cn3cc(F)c(=O)[nH]c3=O)cc2)OC1(C)C`, the growth is 69% (inactive).
